According to PubChem BioAssay AID1159580 (chemical genetic matrix, 2015):
Out of some 5,500 compounds screened, about 2,000 (36%) were called active. Inconclusive results (about 18%) are left out. No stated cut-off is given here; in the data, active means normalized growth mostly below about 0.91 (no sharp cut-off); inconclusive means no clear call, values can overlap the other calls; inactive means mostly above about 0.92. The list shows a part of the results.

Test: chemical genetic growth profiling, strain panel (AID 1159580);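 further: tested at 20 µM; growth read once vehicle control cultures reached saturation at 30 °C; 1 = growth at the plate median or of vehicle wells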
Settings: growth OD

Measured: normalized growth

C[n+]1c2cc(N)ccc2cc2ccc(N)cc21
active: S. cerevisiae deletion strains, locus YKL160W, strain elf1, stronger effect = lower value 0.586 | S. cerevisiae deletion strains, locus YKL190W, strain CNB1, stronger effect = lower value 0.85 | S. cerevisiae deletion strains, locus YKR001C, strain vps1, stronger effect = lower value 0.844 | S. cerevisiae deletion strains, locus YKR026C, strain gcn3, stronger effect = lower value 0.696 | S. cerevisiae deletion strains, locus YKR091W, strain srl3, stronger effect = lower value 0.784 | S. cerevisiae deletion strains, locus YLL001W, strain dnm1, stronger effect = lower value 0.456 | S. cerevisiae deletion strains, locus YLL026W, stronger effect = lower value 0.471 | S. cerevisiae deletion strains, locus YLL041C, strain sdh2, stronger effect = lower value 0.652 | S. cerevisiae deletion strains, locus YLR027C, strain aat2, stronger effect = lower value 0.446 | S. cerevisiae deletion strains, locus YLR058C, strain SHM2, stronger effect = lower value 0.743 | S. cerevisiae deletion strains, locus YLR102C, strain apc9, stronger effect = lower value 0.924 | S. cerevisiae deletion strains, locus YLR221C, strain rsa3, stronger effect = lower value 0.468 | S. cerevisiae deletion strains, locus YLR258W, strain gsy2, stronger effect = lower value 0.524 | S. cerevisiae deletion strains, locus YLR262C, strain YPT6 (second series), stronger effect = lower value 0.718 | S. cerevisiae deletion strains, locus YLR268W, strain sec22, stronger effect = lower value 0.776 | S. cerevisiae deletion strains, locus YLR320W, strain mms22, stronger effect = lower value 0.191 | S. cerevisiae deletion strains, locus YLR330W, strain CHS5, stronger effect = lower value 0.863 | S. cerevisiae deletion strains, locus YLR342W, strain FKS1, stronger effect = lower value 0.752 | S. cerevisiae deletion strains, locus YLR357W, strain rsc2, stronger effect = lower value 0.669 | S. cerevisiae deletion strains, locus YLR370C, strain arc18, stronger effect = lower value 0.506 | S. cerevisiae deletion strains, locus YLR371W, strain rom2, stronger effect = lower value 0.908 | S. cerevisiae deletion strains, locus YLR384C, strain iki3, stronger effect = lower value 0.682 | S. cerevisiae deletion strains, locus YLR418C, strain cdc73, stronger effect = lower value 0.727 | S. cerevisiae deletion strains, locus YML016C, strain PPZ1, stronger effect = lower value 0.806 | S. cerevisiae deletion strains, locus YML032C, strain rad52, stronger effect = lower value 0.195 | S. cerevisiae deletion strains, locus YML120C, strain ndi1, stronger effect = lower value 0.409 | S. cerevisiae deletion strains, locus YML124C, strain tub3, stronger effect = lower value 0.928 | S. cerevisiae deletion strains, locus YMR058W, strain fet3, stronger effect = lower value 0.531 | S. cerevisiae deletion strains, locus YMR078C, strain ctf18, stronger effect = lower value 0.783 | S. cerevisiae deletion strains, locus YMR125W, strain sto1, stronger effect = lower value 0.703 | S. cerevisiae deletion strains, locus YMR129W, stronger effect = lower value 0.648 | S. cerevisiae deletion strains, locus YMR205C, strain PFK2, stronger effect = lower value 0.439 | S. cerevisiae deletion strains, locus YMR223W, strain ubp8, stronger effect = lower value 0.717 | S. cerevisiae deletion strains, locus YMR263W, strain SAP30, stronger effect = lower value 0.626 | S. cerevisiae deletion strains, locus YNL067W, strain RPL9B, stronger effect = lower value 0.698 | S. cerevisiae deletion strains, locus YNL071W, strain lat1, stronger effect = lower value 0.28 | S. cerevisiae deletion strains, locus YNL128W, strain TEP1, stronger effect = lower value 0.613 | S. cerevisiae deletion strains, locus YNL153C, strain GIM3, stronger effect = lower value 0.744 | S. cerevisiae deletion strains, locus YNL209W, strain ssb2, stronger effect = lower value 0.554 | S. cerevisiae deletion strains, locus YNL233W, strain BNI4, stronger effect = lower value 0.725 | S. cerevisiae deletion strains, locus YNL248C, strain rpa49, stronger effect = lower value 0.167 | S. cerevisiae deletion strains, locus YNL250W, strain rad50, stronger effect = lower value 0.817 | S. cerevisiae deletion strains, locus YNL271C, strain bni1, stronger effect = lower value 0.911 | S. cerevisiae deletion strains, locus YNL298W, strain CLA4, stronger effect = lower value 0.896 | S. cerevisiae deletion strains, locus YNL307C, strain MCK1, stronger effect = lower value 0.66 | S. cerevisiae deletion strains, locus YNL322C, strain KRE1 (second series), stronger effect = lower value 0.218 | S. cerevisiae deletion strains, locus YNL322C, strain KRE1, stronger effect = lower value 0.836 | S. cerevisiae deletion strains, locus YNR049C, strain mso1, stronger effect = lower value 0.677 | S. cerevisiae deletion strains, locus YNR052C, strain pop2, stronger effect = lower value 0.801 | S. cerevisiae deletion strains, locus YOL006C, strain TOP1, stronger effect = lower value 0.349 | S. cerevisiae deletion strains, locus YOL147C, strain pex11, stronger effect = lower value 0.882 | S. cerevisiae deletion strains, locus YOR001W, strain rrp6, stronger effect = lower value 0.442 | S. cerevisiae deletion strains, locus YOR061W, strain CKA2, stronger effect = lower value 0.865 | S. cerevisiae deletion strains, locus YOR069W, strain VPS5, stronger effect = lower value 0.915 | S. cerevisiae deletion strains, locus YOR070C, strain gyp1, stronger effect = lower value 0.557 | S. cerevisiae deletion strains, locus YOR080W, strain dia2, stronger effect = lower value 0.409 | S. cerevisiae deletion strains, locus YOR083W, strain WHI5, stronger effect = lower value 0.452 | S. cerevisiae deletion strains, locus YOR106W, strain vam3, stronger effect = lower value 0.38 | S. cerevisiae deletion strains, locus YOR136W, strain idh2, stronger effect = lower value 0.91 | S. cerevisiae deletion strains, locus YOR144C, strain elg1, stronger effect = lower value 0.858 | S. cerevisiae deletion strains, locus YOR184W, strain ser1, stronger effect = lower value 0.664 | S. cerevisiae deletion strains, locus YOR231W, strain MKK1, stronger effect = lower value 0.822 | S. cerevisiae deletion strains, locus YOR265W, strain rbl2, stronger effect = lower value 0.599 | S. cerevisiae deletion strains, locus YOR270C, strain vph1, stronger effect = lower value 0.353 | S. cerevisiae deletion strains, locus YOR290C, strain snf2, stronger effect = lower value 0.447 | S. cerevisiae deletion strains, locus YPL051W, strain arl3, stronger effect = lower value 0.597 | S. cerevisiae deletion strains, locus YPL055C, strain LGE1, stronger effect = lower value 0.678 | S. cerevisiae deletion strains, locus YPL078C, strain atp4, stronger effect = lower value 0.465 | S. cerevisiae deletion strains, locus YPL106C, strain sse1, stronger effect = lower value 0.695 | S. cerevisiae deletion strains, locus YPL240C, strain hsp82, stronger effect = lower value 0.685 | S. cerevisiae deletion strains, locus YPL241C, strain CIN2, stronger effect = lower value 0.88 | S. cerevisiae deletion strains, locus YPR119W, strain clb2, stronger effect = lower value 0.92 | S. cerevisiae deletion strains, locus YPR163C, strain tif3, stronger effect = lower value 0.883 | S. cerevisiae deletion strains, locus YPR167C, strain met16, stronger effect = lower value 0.865 | S. cerevisiae deletion strains, strain wtn01, stronger effect = lower value 0.793 | S. cerevisiae strains, strain wild type, stronger effect = lower value 0.831
inactive: S. cerevisiae deletion strains, locus YKL009W, strain mrt4, stronger effect = lower value 0.933 | S. cerevisiae deletion strains, locus YKL068W, stronger effect = lower value 0.956 | S. cerevisiae deletion strains, locus YKL085W, strain MDH1 (second series), stronger effect = lower value 0.963 | S. cerevisiae deletion strains, locus YKL085W, strain MDH1, stronger effect = lower value 0.963 | S. cerevisiae deletion strains, locus YLR039C, strain RIC1, stronger effect = lower value 0.906 | S. cerevisiae deletion strains, locus YLR113W, strain HOG1, stronger effect = lower value 0.862 | S. cerevisiae deletion strains, locus YLR262C, strain YPT6, stronger effect = lower value 0.902 | S. cerevisiae deletion strains, locus YLR342W, strain FKS1 (second series), stronger effect = lower value 0.802 | S. cerevisiae deletion strains, locus YMR231W, strain pep5, stronger effect = lower value 0.945 | S. cerevisiae deletion strains, locus YMR307W, strain GAS1, stronger effect = lower value 0.874 | S. cerevisiae deletion strains, locus YNL183C, strain NPR1, stronger effect = lower value 0.87 | S. cerevisiae deletion strains, locus YOL012C, strain htz1 0.393 | S. cerevisiae deletion strains, locus YOR316C, strain cot1, stronger effect = lower value 0.926 | S. cerevisiae deletion strains, locus YPL256C, strain CLN2, stronger effect = lower value 0.903 | S. cerevisiae deletion strains, locus YPR141C, strain kar3, stronger effect = lower value 0.93
